Screening data: PubChem, several laboratories
Rv3671c protease – Rv3671c (M. tuberculosis) protease inhibition | P9WHR9 | AID 2606 | 320,000 compounds, 0.048% hits | inhibition, % at 5.96 µM; in the data active = inhibition above about 38%;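 also: extracellular domain of Rv3671c used as enzyme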
Mtb UGM inh – blocks M. tuberculosis UGM enzyme; 320,000 compounds, 0.06% hits; AID 504406; inhibition, % at 10 µM; purified UGM, fluorescence polarization probe displacement; in the data active = inhibition above about 10%, passing the limit was not always enough
Target sequence (P9WIQ1 whole entry, looked up): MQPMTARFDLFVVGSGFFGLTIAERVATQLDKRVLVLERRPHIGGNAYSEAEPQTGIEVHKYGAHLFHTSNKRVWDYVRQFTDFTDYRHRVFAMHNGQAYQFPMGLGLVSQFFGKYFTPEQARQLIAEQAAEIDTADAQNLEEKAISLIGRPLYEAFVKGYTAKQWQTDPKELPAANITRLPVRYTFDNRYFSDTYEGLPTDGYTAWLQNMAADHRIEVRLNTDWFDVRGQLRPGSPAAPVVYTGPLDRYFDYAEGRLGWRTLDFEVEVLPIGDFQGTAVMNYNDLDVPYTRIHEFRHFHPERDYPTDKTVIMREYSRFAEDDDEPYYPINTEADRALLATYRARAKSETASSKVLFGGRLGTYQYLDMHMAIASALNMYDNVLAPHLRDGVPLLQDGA
SSB-PriA inh – inhibitors of Klebsiella pneumoniae PriA binding to SSB C-terminal tail; AlphaScreen SSBct-PriA binding, biotinylated peptide; inhibition, % at 33 µM; 430,000 compounds, 0.6% hits; AID 1272365; in the data active = inhibition mostly above about 37%, no sharp cut-off; inactive = mostly below about 20%
GDH-TPI counter-1 – GDH-TPI coupled enzyme inhibition counter-screen; GDH-TPI coupled enzyme counterscreen, NADH absorbance; inhibition, % at 4.8 µM; 360,000 compounds, 1.2% hits; in the data active = inhibition above about 30%
Mtb FBA inh – inhibitors of M. tuberculosis fructose-bisphosphate aldolase; P9WQA3; purified M. tuberculosis FBA, fluorescence read-out; inhibition, % at 1 µM; 360,000 compounds, 2.3% hits
Mtb betalactam – beta-lactam sensitization of Mtb H37Rv; 330,000 compounds, 0.27% hits; M. tuberculosis H37Rv growth with meropenem, percent inhibition; AID 434955; inhibition, % at 25 µM; call rule not given here;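 also: growth measured after seven days incubation then overnight dye step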
Mtb FBA inh conf – confirmation of M. tuberculosis fructose-bisphosphate aldolase inhibitors; shares compounds with Mtb FBA inh; purified M. tuberculosis FBA, fluorescence read-out; inhibition, % at 1 µM; 5,600 compounds, 78% hits; AID 651616
GDH-TPI counter-2 – inhibits GDH-TPI coupling enzymes, flagging Mtb FBA hits. shares compounds with Mtb FBA inh. GDH-TPI coupled enzyme counterscreen, fluorescence. inhibition, % at 1 µM. 5,600 compounds, 81% hits. AID 652141; in the data active = inhibition above about 10%
Hits are given with their value. Sampled rows, rich in hits. Any-hit rate of the full collection: about 3.2%. Rule as the data show it, unless noted: active = inhibition above about 27%; inactive = the rest.

Results for O=C(Nc1nnc(-c2ccc3c(c2)OCO3)o1)c1cc2ccccc2o1 ?
SSB-PriA inh: inactive

What do the screens show for `O=C1CCC/C1=C\Nc1ccc(Cl)c([N+](=O)[O-])c1`?
Rv3671c protease: inactive; Mtb UGM inh: inactive; GDH-TPI counter-1: inactive; Mtb FBA inh: inactive; Mtb betalactam: inactive

What do the screens show for `CCOc1ccc(S(=O)(=O)Nc2ccc3c(c2)CCC(=O)N3)cc1F`?
SSB-PriA inh: inactive

What do the screens show for `N#C/C(=C\c1ccccn1)c1ccccn1`?
Rv3671c protease: inactive; Mtb UGM inh: inactive; SSB-PriA inh: inactive; GDH-TPI counter-1: inactive; Mtb FBA inh: inactive; Mtb betalactam: inactive

What do the screens show for `Cc1ccc2[nH]c(=O)c3cc(C(=O)NC(C)C)sc3c2c1`?
Rv3671c protease: inactive; Mtb UGM inh: inactive; SSB-PriA inh: inactive; GDH-TPI counter-1: inactive; Mtb FBA inh: 73.5; Mtb betalactam: inactive; Mtb FBA inh conf: 84.5; GDH-TPI counter-2: 68.0

How did COc1ccc2oc(C(=O)OCC(=O)NC3(C#N)CCCC3)c(C)c2c1 do in these assays?
Rv3671c protease: inactive; Mtb UGM inh: inactive; SSB-PriA inh: inactive; GDH-TPI counter-1: inactive; Mtb FBA inh: 34.7; Mtb betalactam: inactive; Mtb FBA inh conf: active; GDH-TPI counter-2: active

How did CC(O)(CNS(=O)(=O)c1ccccc1OC(F)(F)F)c1cc2ccccc2s1 (stereo not drawn) do in these assays?
SSB-PriA inh: inactive

What do the screens show for `COCc1cc(=O)n2[nH]c(-c3ccc(C)cc3)cc2n1`?
Rv3671c protease: inactive; Mtb UGM inh: inactive; SSB-PriA inh: inactive; GDH-TPI counter-1: inactive; Mtb FBA inh: 35.0; Mtb betalactam: inactive; Mtb FBA inh conf: 152.4; GDH-TPI counter-2: 107.6

What do the screens show for `Cc1cc(C)c(C#N)c(N2CCCC(C(N)=O)C2)n1` (stereo not drawn)?
Rv3671c protease: inactive; Mtb UGM inh: inactive; SSB-PriA inh: inactive; GDH-TPI counter-1: inactive; Mtb FBA inh: 56.5; Mtb betalactam: inactive; Mtb FBA inh conf: active; GDH-TPI counter-2: active

What do the screens show for `CC(C)(C)C1CCc2c(sc3nc(CCC(=O)NCc4cccnc4)[nH]c(=O)c23)C1` (stereo not drawn)?
SSB-PriA inh: inactive

Results for COc1ccc(-c2c[n+]3c4n2CCCCC4=C(c2ccc(Br)cc2)C3)cc1 ?
Rv3671c protease: inactive; Mtb UGM inh: inactive; SSB-PriA inh: inactive; GDH-TPI counter-1: inactive; Mtb FBA inh: 75.3; Mtb betalactam: inactive; Mtb FBA inh conf: 136.2; GDH-TPI counter-2: 104.9

What do the screens show for `O=C(Nc1cccc2ccccc12)N1Cc2ccccc2-n2nncc2C1`?
GDH-TPI counter-1: inactive; Mtb FBA inh: 29.8; Mtb FBA inh conf: 132.5; GDH-TPI counter-2: 90.7

What do the screens show for `Cc1ccc(C=NNC(=O)c2ccncc2)cc1`?
SSB-PriA inh: inactive

What do the screens show for `CC(C)c1ccc(-n2nc3ccc(N)cc3n2)cc1`?
Rv3671c protease: inactive; Mtb UGM inh: inactive; SSB-PriA inh: inactive; GDH-TPI counter-1: inactive; Mtb FBA inh: 71; Mtb betalactam: inactive; Mtb FBA inh conf: 101; GDH-TPI counter-2: 67

Results for CCOc1ccc(N(CC(=O)Nc2cccc(C)c2C)S(=O)(=O)c2c(C)[nH]c(=O)[nH]c2=O)cc1 ?
Rv3671c protease: inactive; Mtb UGM inh: inactive; SSB-PriA inh: inactive; GDH-TPI counter-1: inactive; Mtb FBA inh: inactive; Mtb betalactam: inactive

What do the screens show for `O=C(N/N=C/C=C/c1ccccc1)c1ccccn1`?
Rv3671c protease: inactive; Mtb UGM inh: inactive; SSB-PriA inh: inactive; GDH-TPI counter-1: 35.3; Mtb FBA inh: 64.6; Mtb betalactam: inactive; Mtb FBA inh conf: 180.1; GDH-TPI counter-2: 173.9

Results for O=C(CSc1ncnc2c1cnn2-c1ccccc1)N1CCC(Cc2ccccc2)CC1 ?
SSB-PriA inh: inactive

What do the screens show for `COc1ccc(NC(=S)NN=Cc2ccc(F)cc2)cc1OC`?
SSB-PriA inh: inactive

How did CCNC(=O)/C(C#N)=C/c1c(N2CCOCC2)nc2ccccn2c1=O do in these assays?
Rv3671c protease: inactive; Mtb UGM inh: inactive; SSB-PriA inh: inactive; GDH-TPI counter-1: inactive; Mtb FBA inh: 42; Mtb betalactam: inactive; Mtb FBA inh conf: 176; GDH-TPI counter-2: 136
